This note sets out measurements from PubChem BioAssay (Tox21).

Test [1] is described as follows: Nuclear factor erythroid 2-related factor 2/antioxidant responsive element (Nrf2/ARE) small molecule agonists: qHTS cell viability counter screen in human keratinocytes (AID 1919968; active = well fitted curve in the direction sought with a large enough effect in the repeat runs; an effect the other way counts as inactive or inconclusive; also: nearly all actives have a fitted effect of over 55% in size; also: potency is read from the fitted curve at half-maximal effect). The method, boiled down:
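Cells of the KeratinoSens line were plated at 1,500 per well and left for 5 h before compound transfer from DMSO stocks. After a 23 h incubation (37 C, 5% CO2), CellTiter-Fluor was added. Signal was taken as fluorescence intensity 1 h later.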
(In qHTS, concentration-response curves come from the screen itself.)

Test [2] concerns the target KiSS-1 receptor (Homo sapiens) (UniProt Q969F8). Put plainly: Human kisspeptin (KISS1R) small molecule agonists, calcium flux assay in KISS1R-HEK293 cells (AID 1920064; active = well fitted curve in the direction sought with a large enough effect in the repeat runs; an effect the other way counts as inactive or inconclusive). The method, boiled down: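 Cell line: HEK293, stable human KISS1R. Dye loading 1 h at 37 C after 18 h culture. Read: kinetic fluorescence, 480/540 nm, 3 min at 1 s intervals.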
A general note: Calcium assays in cells follow changes in intracellular calcium, usually with a dye or a luminescent sensor.

The nature of test [3]: G protein-coupled receptor (GPCR) small molecule agonists, calcium flux assay: HEK293 wild type cell line counter screen (AID 1920065). In short, it runs like this: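 Tox21 10K compounds, 15 concentrations each in triplicate, pin-transferred in DMSO onto dye-loaded cells; kinetic read at 480/540 nm for 3 min, 1 s intervals.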
Test [4] is described as follows: p53 small molecule agonists, cell-based qHTS assay with human liver microsomes (AID 1963577).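 Also: p53 response element beta-lactamase reporter cells with liver microsomes plus NADPH.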 The method, boiled down: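 Steps: plate p53RE-bla cells, incubate 5 h at 37 C; add compound in DMSO; add microsomes (0.5 mg/mL final) and NADPH (0.5 mg/mL final); incubate 16 h at 37 C; add LiveBLAzer, 2 h RT; read fluorescence.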
A short description of test [5]: p53 small molecule agonists, cell-based qHTS assay with rat liver microsomes (AID 1963578). The method, boiled down: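 Metabolic activation is supplied by rat liver microsomes with NADPH (each 0.5 mg/mL final). p53RE-bla cells incubate with compound 16 h at 37 C; reporter activity is measured by LiveBLAzer fluorescence.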
Test [6] can be described thus: p53 small molecule agonists, cell-based qHTS assay with rat liver microsomes: qHTS cell viability counter screen (AID 1963580). Also: nearly all actives have a fitted effect of over 45% in size. Also: potency is read from the fitted curve at half-maximal effect. The method, boiled down:
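Cytotoxicity counter screen: intracellular ATP read by CellTiter-Glo luminescence in the p53 reporter wells. HCT-116 p53RE-bla cells were treated for 16 h at 37 C alongside rat liver microsomes and NADPH, each 0.5 mg/mL final.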

The nature of test [7]: p53 small molecule agonists, cell-based qHTS assay: qHTS cell viability counter screen (AID 1963581). Also: nearly all actives have a fitted effect of over 45% in size. The method, boiled down: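 ATP content measured by luminescence in HCT-116 p53RE-bla cells treated 16 h at 37 C, same wells as the reporter screen.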
Test [8] can be described thus: p53 small molecule agonists, cell-based qHTS assay (AID 1963582; active = well fitted activation curve with a large enough effect in the signal ratio in the repeat runs, not every such curve was filed as active; the % refers to the signal ratio). The method, boiled down: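 16 h compound exposure (37 C) of p53 response element–bla cells, preceded by 5 h recovery at 37 C/5% CO2; read-out via LiveBLAzer B/G FRET substrate, 2 h RT, fluorescence intensity.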
Test [9] addresses 5-hydroxytryptamine receptor 2A (Homo sapiens) (UniProt P28223). Put plainly: 5-hydroxytryptamine receptor 2A (HTR2A) small molecule antagonists, cell-based qHTS assay (AID 1963586). Also: nearly all actives have a fitted effect of over 45% in size. The method, boiled down: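 CHO cells stably expressing human HTR2A were plated for 18 h at 37 C, then loaded with calcium dye for 1 h. Compounds were preincubated 5 min at room temperature before DOI (4 nM solution) was added. Kinetic fluorescence was read for 3 min.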

Test [10] shares this target. Put plainly: 5-hydroxytryptamine receptor 2A (HTR2A) small molecule agonists, cell-based qHTS assay (AID 1963587). Also: nearly all actives have a fitted effect of over 30% in size. In short, it runs like this: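 Kinetic calcium-flux fluorescence (2 min, 1 sec intervals) after compound addition in agonist mode. HTR2A-CHO cells were cultured 18 h, then dye-loaded 1 h at 37 C.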
Test [11] concerns the target Muscarinic acetylcholine receptor M1 (Homo sapiens) (UniProt P11229). Put plainly: Cholinergic receptor muscarinic 1 (CHRM1) small molecule antagonists, cell-based qHTS assay (AID 1963588). Also: nearly all actives have a fitted effect of over 40% in size. The method, boiled down:
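Compounds were tested at 15 concentrations in three independent runs. Dye-loaded CHRM1-CHO cells were exposed 5 min at room temperature before stimulation by acetylcholine added at 50nM. Intracellular calcium was read kinetically on FDSS for 3 min.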

The target is the same in test [12]. Put plainly: Cholinergic receptor muscarinic 1 (CHRM1) small molecule agonists, cell-based qHTS assay (AID 1963589). Also: nearly all actives have a fitted effect of over 35% in size. In short, it runs like this:
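Homogeneous fluorescence calcium flux, agonist mode. Human M1-expressing CHO cells; compound dosed at 15 concentrations, three independent runs; signal sampled every 1 sec.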

A short description of test [13]: cAMP Responsive Elements (CRE) small molecule agonists, cell-based qHTS assay (AID 1963590). In short, it runs like this: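 HEK 293T cells stably bearing CRE-bla were plated at 2,000 cells per well and rested 18 h. Compounds, positive controls or DMSO were added for 3 h at 37 C. LiveBLAzer B/G substrate was then loaded for 2 h at room temperature.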
The nature of test [14]: cAMP Responsive Elements (CRE) small molecule antagonists, cell-based qHTS assay (AID 1963591; active = well fitted inhibition curve with a large enough effect in the signal ratio in the repeat runs, not every such curve was filed as active; the % refers to the signal ratio). In short, it runs like this: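 First, CRE-bla HEK293T cells settled 18 h at 37 C. Next, compound and 0.25 uM final NKH477 were applied for 3 h. Last, LiveBLAzer B/G substrate was loaded for 2 h at room temperature.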
In test [15] the target is Beta-2 adrenergic receptor (Homo sapiens) (UniProt P07550). Put plainly: Adrenergic beta2 receptor (ADRB2) small molecule antagonists, cell-based qHTS assay (AID 1963592). Also: series mostly up to about 92 µM; nearly all actives have a fitted effect of over 50% in size. The method, boiled down:
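Assay format: CHO-ADRB2 cells, 18-20hr seeding at 37C/5% CO2, then compound plus 1nM isoproterenol agonist mix for 0.5hr RT. Homogeneous time-resolved fluorescence cAMP detection after 1hr, expressed as 665/615 nm ratio.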

Test [16] has as its target D(2) dopamine receptor (Homo sapiens) (UniProt P14416). Put plainly: Dopamine D2 receptor (DRD2) small molecule agonists, cell-based qHTS assay (AID 1963594). Also: nearly all actives have a fitted effect of over 35% in size. The method, boiled down: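 cAMP accumulation in DRD2-HEK293 cells measured by HTRF after 1 h detection; compounds added 10 min before NKH477 (200nM […]) forskolin-analogue stimulation, 30 min at room temperature, with Ro20-1724 present at 0.1 mM final.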

The target is the same in test [17]. Put plainly: Dopamine D2 receptor (DRD2) small molecule antagonists, cell-based qHTS assay (AID 1963595; active = well fitted inhibition curve with a large enough effect in the signal ratio in the repeat runs, with a control signal flat; the % refers to the signal ratio). In short, it runs like this: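 HEK293 cells stably expressing DRD2, preincubated with 0.1 mM Ro20-1724 and compounds 10 min, were stimulated with 200 nM NKH477 plus 12 nM quinpirole for 30 min at room temperature; cAMP measured by HTRF (665/620 nm).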
For test [18], the target named is Gonadotropin-releasing hormone receptor (Homo sapiens) (UniProt P30968). Put plainly: Human gonadotropin-releasing hormone receptor (GnRHR) small molecule agonists, calcium flux assay in GnRHR-HEK293 cells (AID 1920063). Also: nearly all actives have a fitted effect of over 35% in size. In short, it runs like this: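 Compounds dissolved in DMSO are pin-transferred onto dye-loaded GnRHR-HEK293 cells, which were seeded 18 h before at 37 C/5% CO2. Calcium signal is read as fluorescence intensity at 1 s intervals for 3 min.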
Gonadotropin-releasing hormone receptor (Homo sapiens), sequence (P30968 whole entry, looked up): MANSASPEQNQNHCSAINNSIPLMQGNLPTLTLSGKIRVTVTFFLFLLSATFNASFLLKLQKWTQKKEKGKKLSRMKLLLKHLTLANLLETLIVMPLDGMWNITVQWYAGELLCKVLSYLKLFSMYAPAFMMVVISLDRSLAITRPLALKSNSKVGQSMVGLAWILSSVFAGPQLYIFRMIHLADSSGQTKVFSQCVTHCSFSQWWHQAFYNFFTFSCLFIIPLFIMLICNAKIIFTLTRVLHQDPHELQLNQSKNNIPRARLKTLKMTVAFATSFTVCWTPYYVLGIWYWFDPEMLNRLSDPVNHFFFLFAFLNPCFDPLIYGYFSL

A short description of test [19]: p53 small molecule agonists, cell-based qHTS assay with human liver microsomes: qHTS cell viability counter screen (AID 1963579). Also: nearly all actives have a fitted effect of over 45% in size. In short, it runs like this: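 After the 460/530 nm beta-lactamase read, CellTiter-Glo was added to the same wells and luminescence measured after 30 min at room temperature, giving viability of p53RE-bla cells treated 16 h with compounds plus microsomes and NADPH.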

Test [20] addresses Beta-2 adrenergic receptor (Homo sapiens) (UniProt P07550). Put plainly: Adrenergic beta2 receptor (ADRB2) small molecule agonists, cell-based qHTS assay (AID 1963593).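 Also: CHO cells stably overexpressing human ADRB2.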 In short, it runs like this: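 CHO cells stably over-expressing ADRB2 were plated overnight at 37C, then dosed with compounds plus a stimulation mix containing 100uM IBMX and 25uM Ro-20-1724 for 0.5hr at room temperature. cAMP was measured by HTRF competition, 1hr.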

Where “and” joins values, the source holds several entries; their conditions need not be identical. Identical values can stand only once. Results filed as inconclusive are left out. A structure can be active in one record and inactive in another. Calls of active or inactive are those of the source. Unless noted, calls follow the shape of the full dose curve.

Muscarinic acetylcholine receptor M1 (Homo sapiens), sequence (P11229 whole entry, looked up): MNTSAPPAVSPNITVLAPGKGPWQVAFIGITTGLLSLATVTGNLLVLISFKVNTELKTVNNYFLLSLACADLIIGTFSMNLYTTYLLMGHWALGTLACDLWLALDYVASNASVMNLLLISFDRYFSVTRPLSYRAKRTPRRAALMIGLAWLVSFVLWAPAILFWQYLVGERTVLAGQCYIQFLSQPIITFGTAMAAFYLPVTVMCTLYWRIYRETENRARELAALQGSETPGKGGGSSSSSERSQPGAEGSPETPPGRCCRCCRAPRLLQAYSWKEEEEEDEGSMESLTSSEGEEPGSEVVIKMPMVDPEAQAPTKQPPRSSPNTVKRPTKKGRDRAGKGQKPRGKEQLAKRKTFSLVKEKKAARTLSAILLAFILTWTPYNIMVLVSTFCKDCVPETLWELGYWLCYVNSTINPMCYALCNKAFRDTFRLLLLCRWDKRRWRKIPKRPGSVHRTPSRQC
D(2) dopamine receptor (Homo sapiens), sequence (P14416 whole entry, looked up): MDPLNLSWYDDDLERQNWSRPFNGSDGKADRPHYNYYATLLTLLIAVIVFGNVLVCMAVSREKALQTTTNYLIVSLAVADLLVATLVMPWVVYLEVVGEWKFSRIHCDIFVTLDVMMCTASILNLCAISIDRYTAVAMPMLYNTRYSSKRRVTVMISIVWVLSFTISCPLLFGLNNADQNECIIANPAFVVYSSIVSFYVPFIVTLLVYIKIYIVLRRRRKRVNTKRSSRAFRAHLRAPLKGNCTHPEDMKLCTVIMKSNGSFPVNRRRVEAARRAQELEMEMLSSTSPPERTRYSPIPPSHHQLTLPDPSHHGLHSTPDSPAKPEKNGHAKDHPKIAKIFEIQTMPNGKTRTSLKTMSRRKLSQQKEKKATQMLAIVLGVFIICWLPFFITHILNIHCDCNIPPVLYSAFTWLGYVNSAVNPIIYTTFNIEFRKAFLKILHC
Beta-2 adrenergic receptor (Homo sapiens), sequence (P07550 whole entry, looked up): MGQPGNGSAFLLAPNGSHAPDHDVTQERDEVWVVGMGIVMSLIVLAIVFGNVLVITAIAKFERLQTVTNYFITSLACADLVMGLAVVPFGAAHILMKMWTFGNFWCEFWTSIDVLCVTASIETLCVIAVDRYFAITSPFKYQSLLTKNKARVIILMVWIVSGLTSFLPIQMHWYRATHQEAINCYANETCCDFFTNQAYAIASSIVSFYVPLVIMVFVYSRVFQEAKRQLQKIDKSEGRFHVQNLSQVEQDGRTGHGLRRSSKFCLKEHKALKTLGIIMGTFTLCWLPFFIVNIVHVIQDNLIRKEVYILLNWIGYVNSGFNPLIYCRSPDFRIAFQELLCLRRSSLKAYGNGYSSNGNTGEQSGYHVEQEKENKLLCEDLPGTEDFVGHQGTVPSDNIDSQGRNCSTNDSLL
5-hydroxytryptamine receptor 2A (Homo sapiens), sequence (P28223 whole entry, looked up): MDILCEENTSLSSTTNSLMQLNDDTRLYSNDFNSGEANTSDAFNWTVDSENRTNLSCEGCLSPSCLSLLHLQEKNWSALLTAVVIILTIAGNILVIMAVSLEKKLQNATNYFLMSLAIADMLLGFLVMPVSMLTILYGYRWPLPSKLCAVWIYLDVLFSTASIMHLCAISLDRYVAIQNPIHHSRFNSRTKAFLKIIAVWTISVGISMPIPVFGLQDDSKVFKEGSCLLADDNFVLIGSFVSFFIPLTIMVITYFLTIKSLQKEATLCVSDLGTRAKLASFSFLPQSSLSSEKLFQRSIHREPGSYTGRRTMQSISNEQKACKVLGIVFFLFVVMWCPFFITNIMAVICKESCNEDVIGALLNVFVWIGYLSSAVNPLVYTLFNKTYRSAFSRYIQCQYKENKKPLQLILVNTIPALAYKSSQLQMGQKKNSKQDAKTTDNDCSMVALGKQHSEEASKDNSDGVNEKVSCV
KiSS-1 receptor (Homo sapiens), sequence (Q969F8 whole entry, looked up): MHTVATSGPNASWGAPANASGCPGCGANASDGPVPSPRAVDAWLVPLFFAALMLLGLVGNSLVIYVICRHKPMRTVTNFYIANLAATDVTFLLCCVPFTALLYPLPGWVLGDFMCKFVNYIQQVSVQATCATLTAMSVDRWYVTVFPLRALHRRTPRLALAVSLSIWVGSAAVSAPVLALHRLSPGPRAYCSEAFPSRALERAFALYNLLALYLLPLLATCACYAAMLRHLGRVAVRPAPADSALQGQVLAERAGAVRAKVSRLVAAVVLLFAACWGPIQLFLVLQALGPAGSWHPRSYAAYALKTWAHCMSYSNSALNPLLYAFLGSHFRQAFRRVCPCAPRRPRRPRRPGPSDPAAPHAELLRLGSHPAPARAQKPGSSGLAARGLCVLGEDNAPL

Regarding `CCOC(=S)S`, the Potency in test [1] was 27.3 µM (active) and 18.3 µM (active). Besides, the Potency entry in test [2], in test [3], in test [4], in [5], in test [6] and in test [7] was “inactive” in each case. Further, the Potency result in test [8], in test [9], in test [10], in test [11], in [12] and in [13] was “inactive” each time. Moreover, the Potency entry in test [14], in [15], in [16] and in test [17] was “inactive” in each case.

For `C=C(C)C(=O)OCC(CC)CCCC` (stereo unspecified), the Potency result in test [18], in test [2], in test [3], in [4], in test [5] and in test [19] was “inactive” in each case. Besides, the Potency result in test [6], in [7], in [8], in [9], in test [10] and in test [11] was “inactive” throughout. The Potency entry in [12], in test [13], in [14], in test [15], in [20] and in test [16] was “inactive” throughout. Moreover, the Potency result in [17] is “inactive”.

On to `Sc1ccccc1`, for which the Potency entry in test [1], in test [18], in test [2], in test [3], in test [7] and in test [9] was “inactive” throughout. Further, the Potency entry in test [10], in [11], in test [12], in test [13], in test [14] and in [15] was “inactive” throughout. The Potency result in test [20], in [16] and in test [17] was “inactive” in each case.

Regarding `OCC1CO1` (stereo unspecified), the Potency entry in test [18], in test [2], in test [3], in [4], in test [5] and in test [19] was “inactive” each time. Moreover, the Potency entry in test [7], in [8], in test [9], in [10], in test [11] and in [12] was “inactive” throughout. For the same compound, the Potency entry in test [13], in test [14], in [15], in test [20], in test [16] and in test [17] was “inactive” each time. In [6], the Potency is 41.5 µM (active) and inactive.

`Oc1ccccc1-c1ccccc1`: the Potency entry in [1], in [18], in test [3], in test [4], in [5] and in [19] was “inactive” each time. In addition, the Potency result in test [6], in test [7], in test [8], in [9], in test [10] and in test [11] was “inactive” throughout. The Potency entry in test [12], in test [13], in test [14], in [15], in test [20] and in test [16] was “inactive” each time. Further, in test [17], the Potency entry is “inactive”.

Turning to `Nc1ccc(Oc2ccc(N)cc2)cc1`, the Potency entry in test [1], in [18], in [3], in test [5], in test [19] and in test [6] was “inactive” throughout. Further, the Potency result in test [7], in test [8], in [10], in [11], in test [12] and in test [13] was “inactive” throughout. In addition, the Potency entry in [14], in [15], in test [20], in test [16] and in test [17] was “inactive” in each case.
